# Results filed as inconclusive are left out. Values without a mark were called inactive. Calls come from the whole dose curve; as a rule, active = well fitted activation curve with a large enough effect; inconclusive = small, poorly fitted or top-dose-only effect; inactive = no such curve, though single readings can be large or run the other way.
# Biological target: Rap guanine nucleotide exchange factor 3 (Homo sapiens) (UniProt O95398)
# Experiment: Confirmatory qHTS for agonist of cAMP-regulated guanine nucleotide exchange factor 3 (EPAC1) (AID 1645881);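 note: EPAC1 catalysed release of BODIPY-GDP from Rap1B seen as fluorescence loss; 100% = effect of cAMP agonist control; nearly all actives have a fitted effect of over 75% in size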
# Conditions: EPAC1 Rap1B BODIPY-GDP exchange fluorescence; series mostly up to 154 µM; activation: at the top concentration
# Sequence of Rap guanine nucleotide exchange factor 3 (Homo sapiens) (O95398 whole entry, looked up): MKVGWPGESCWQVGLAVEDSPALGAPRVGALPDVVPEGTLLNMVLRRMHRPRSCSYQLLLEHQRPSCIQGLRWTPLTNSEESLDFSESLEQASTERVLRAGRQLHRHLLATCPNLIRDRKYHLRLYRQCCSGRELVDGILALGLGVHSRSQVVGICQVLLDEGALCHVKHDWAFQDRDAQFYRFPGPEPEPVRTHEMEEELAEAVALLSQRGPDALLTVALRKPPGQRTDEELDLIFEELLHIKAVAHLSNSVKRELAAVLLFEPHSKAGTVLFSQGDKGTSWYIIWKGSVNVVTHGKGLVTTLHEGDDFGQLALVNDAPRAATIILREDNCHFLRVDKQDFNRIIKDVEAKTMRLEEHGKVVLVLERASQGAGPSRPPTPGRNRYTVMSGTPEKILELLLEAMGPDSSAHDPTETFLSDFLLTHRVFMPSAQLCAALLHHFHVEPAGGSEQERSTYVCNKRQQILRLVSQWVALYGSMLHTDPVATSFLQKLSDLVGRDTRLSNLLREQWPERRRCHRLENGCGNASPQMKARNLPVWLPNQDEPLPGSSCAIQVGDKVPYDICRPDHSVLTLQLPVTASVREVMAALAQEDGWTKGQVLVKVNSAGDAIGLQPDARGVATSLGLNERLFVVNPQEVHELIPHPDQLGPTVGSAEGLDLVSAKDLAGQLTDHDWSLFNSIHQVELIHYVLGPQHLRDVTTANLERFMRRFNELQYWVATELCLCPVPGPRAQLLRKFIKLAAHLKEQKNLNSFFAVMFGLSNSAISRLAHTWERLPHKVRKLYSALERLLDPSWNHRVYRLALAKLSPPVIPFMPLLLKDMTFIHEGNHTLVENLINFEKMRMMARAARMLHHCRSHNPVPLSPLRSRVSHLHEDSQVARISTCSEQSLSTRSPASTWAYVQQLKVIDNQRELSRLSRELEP
row,Structure (SMILES),activation [%]
1,O=S(=O)(Nc1nccs1)c1ccc(Nc2nnc(-c3ccccc3)c3ccccc23)cc1,-3.34
2,O=C1c2ccccc2C(c2nnnn2Cc2ccccc2)N1CCc1c[nH]c2ccccc12 (stereo not given),9.41
3,CCCCc1ccc(NC(=O)CN2C(=O)C3CCCCC3C2=O)cc1 (stereo not given),6.98
4,O=C1C(=Cc2cn(-c3ccccc3)nc2-c2ccc(OCc3ccc(Cl)cc3)cc2)SC(=S)N1CCS(=O)(=O)O,19.8
5,CCOC(=O)c1c(NC(=O)c2ccc(S(=O)(=O)N(C)CC3CCCO3)cc2)sc2c1CCN(C)C2 (stereo not given),-70
6,Cc1ccc2oc(=O)c3cnn(CC(=O)NC4CCC(C)CC4)c3c2c1 (stereo not given),-8.88
7,COc1ccc(NC(=O)c2cccnc2NCCc2ccccc2)cc1,14.9
8,CCCCC[C@H](C)N1C[C@H](COCc2ccccc2)Oc2cc(N3CCC[C@H]3C(N)=O)ccc2S1(=O)=O,-23.7
9,COc1ccc(-c2nc(CCNS(=O)(=O)c3ccc4c(c3)OCCO4)cs2)cc1,-2.71
10,O=C(COC(=O)c1c2c(nc3ccccc13)/C(=C\c1ccco1)CC2)NC1CCCC1,9.41
11,CCOC(=O)c1c(C)[nH]c(C(=O)C(C)OC(=O)c2ccc(NC(=O)CC#N)cc2)c1C (stereo not given),-5.03
12,O=C(CC1C[C@H](C(=O)N2CCCCC2)[C@@]2(CCc3ccccc3)c3[nH]c4ccccc4c3CCN2C1=O)NCCCn1ccnc1 (stereo not given in full),6.04
13,O=S(=O)(Nc1ccccc1N1CCCC1)c1ccccc1C(F)(F)F,14.1
14,CC1(c2ccccc2)CC(C)(C)N2C(=O)C(=O)c3cccc1c32 (stereo not given),4.14
15,CCOC(=O)c1c(CC(C)C)csc1NC(=O)COC(=O)c1ccc(O)cc1,-30.8
16,CCOc1cc(C)c(-c2onc(C(F)(F)F)c2-c2csc(C)n2)c(O)c1,-4.2
17,O=C(Nc1ccccc1C(=O)Nc1nnc(C(F)(F)F)s1)c1ccccc1Cl,-22.6
18,CCCCn1c(=O)[nH]c(=O)c2c1nc(-c1ccccc1F)n2Cc1ccccc1OC,7.58
19,CCCN(CCC)Cc1cc(=O)oc2cc(OC)ccc12,-7.74
20,Cc1cc(Br)c2c(c1)[C@](O)(c1cn(C)c3ccccc13)C(=O)N2C,15.4

row,Structure (SMILES),activation [%]
1,N#Cc1c(-c2ccc(Cl)cc2)cc(-c2cccs2)nc1SCC(=O)O,0.632
2,Cc1ccc2nc(-c3cccc(Br)c3)c(Cc3ccccn3)n2c1,-19.9
3,C=C1CC2C(=O)N(Cc3cc(OC)ccc3OC)C(C(=O)OCC)(C(=O)OCC)C1N2C(=O)OC(C)(C)C (stereo not given),-13.4
4,Cn1c2ccccc2c2cc(/C=N/NC(=O)c3cc(O)cc(O)c3)ccc21,21.7
5,CC(C)=CCC[C@H](C)C[C@@H]1Cc2[nH][nH]c(=O)c2[C@H](c2ccc(F)cc2)O1,-34.2
6,O=[N+]([O-])c1ccc(C=NNc2ccc(S(=O)(=O)O)cc2)cc1,-11
7,COc1ccc(/C=C/C(=O)c2ccccc2)c(OC)c1,19.4
8,Cc1ccc(Nc2c([N+](=O)[O-])c(=O)oc3ccccc23)cc1C,-7.82
9,CCCc1[nH]c2ccc(C#N)cc2c1CCC,10.6
10,COc1cc(/C=C2\SC(=S)N(NC(=O)c3ccc(O)c(OC)c3)C2=O)ccc1O,8.67
11,CCOC(=O)[C@H]1[C@H]2COc3ccc(C)cc3[C@@H]2N2C(=O)c3cc(F)c(F)cc3NC(=O)[C@@]12C,-1.56
12,O=C(O)c1[nH]c2ccccc2c1C(c1cccc(O)c1)c1c(C(=O)O)[nH]c2ccccc12,3.1
13,COc1cccc(/C=C2/NC(=O)N(CC(=O)Nc3ccc(C)cc3)C2=O)c1OCc1cccc(C(=O)O)c1,26.2
14,Cc1ccccc1-c1ccc(CN2C(C(C)C)C(=O)N(Cc3cn(CCC4OCCO4)nn3)CCS2(=O)=O)cc1 (stereo not given),0.603
15,O=C1[C@H](Cc2ccccc2)NCC=CC[C@@H](c2ccc(Cl)cc2)N1Cc1ccc(Cl)cc1,3.31
16,COc1ccccc1N1C(=O)C2C(C(=O)c3ccccc3)=NN(c3ccc(Br)cc3)C2C1=O (stereo not given),-49.4
17,CCOc1ccc(NC(=NCc2ccc3c(c2)OCO3)SC2CC(=O)N(c3ccc(C(=O)O)cc3)C2=O)cc1 (stereo not given),6.94
18,CCc1cc(=O)oc2cc(C)cc(OCC(=O)N[C@@H](CSCc3ccccc3)C(=O)O)c12,-2.67
19,O=C(O)C1Nc2c(Cl)cc(Cl)c(Cl)c2C2C=CCC12 (stereo not given),9.43
20,O=c1oc2ccccc2n1Cc1ccccc1Cl,14

# Biological target: Rap guanine nucleotide exchange factor 4 (Homo sapiens) (UniProt Q8WZA2)
# Sequence (Q8WZA2 whole entry, looked up): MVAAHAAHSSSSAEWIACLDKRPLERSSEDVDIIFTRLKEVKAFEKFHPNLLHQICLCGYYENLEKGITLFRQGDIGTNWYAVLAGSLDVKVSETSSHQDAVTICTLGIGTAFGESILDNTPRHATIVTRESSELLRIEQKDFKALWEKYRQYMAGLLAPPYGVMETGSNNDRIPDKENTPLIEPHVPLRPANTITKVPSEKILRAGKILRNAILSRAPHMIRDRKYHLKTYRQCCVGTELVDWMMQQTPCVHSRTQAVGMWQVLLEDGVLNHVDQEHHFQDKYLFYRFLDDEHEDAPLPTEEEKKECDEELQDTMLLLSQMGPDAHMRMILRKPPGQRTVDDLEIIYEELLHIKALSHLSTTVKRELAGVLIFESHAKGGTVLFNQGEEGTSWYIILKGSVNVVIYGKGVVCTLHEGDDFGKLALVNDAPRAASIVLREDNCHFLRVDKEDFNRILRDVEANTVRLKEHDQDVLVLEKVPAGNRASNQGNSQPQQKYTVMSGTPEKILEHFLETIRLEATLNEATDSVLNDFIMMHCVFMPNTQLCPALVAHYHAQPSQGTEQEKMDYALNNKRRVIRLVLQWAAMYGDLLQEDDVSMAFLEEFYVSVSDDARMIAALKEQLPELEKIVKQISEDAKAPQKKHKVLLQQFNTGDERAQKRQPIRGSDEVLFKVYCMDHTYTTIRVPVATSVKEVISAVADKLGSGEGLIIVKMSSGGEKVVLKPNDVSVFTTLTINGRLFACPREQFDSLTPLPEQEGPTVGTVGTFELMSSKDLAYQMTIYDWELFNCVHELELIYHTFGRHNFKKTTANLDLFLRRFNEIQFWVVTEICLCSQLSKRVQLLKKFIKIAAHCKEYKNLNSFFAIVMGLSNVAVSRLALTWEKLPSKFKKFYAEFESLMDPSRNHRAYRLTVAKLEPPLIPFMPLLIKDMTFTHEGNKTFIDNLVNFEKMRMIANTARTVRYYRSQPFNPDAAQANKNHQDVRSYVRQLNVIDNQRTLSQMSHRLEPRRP
# Experiment: Confirmatory qHTS for agonist of cAMP-regulated guanine nucleotide exchange factor 4 (EPAC2) (AID 1645884);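 note: nucleotide exchange releases bodipy-GDP from Rap1 and this lowers its fluorescence; % is set by controls: 0 for no effect and ±100 for the full control effect; nearly all actives have a fitted effect of over 65% in size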
# Conditions: EPAC2 GEF activity, Rap1B-BODIPY-GDP fluorescence; series mostly up to 154 µM; activation: at the top concentration
row,Structure (SMILES),activation
1,O=S(=O)(Nc1nccs1)c1ccc(Nc2nnc(-c3ccccc3)c3ccccc23)cc1,"2.79% [at 17.1 µM, percent relative to cAMP agonist control]"
2,O=C1c2ccccc2C(c2nnnn2Cc2ccccc2)N1CCc1c[nH]c2ccccc12 (stereo not given),5.52%
3,CCCCc1ccc(NC(=O)CN2C(=O)C3CCCCC3C2=O)cc1 (stereo not given),0.0357%
4,O=C1C(=Cc2cn(-c3ccccc3)nc2-c2ccc(OCc3ccc(Cl)cc3)cc2)SC(=S)N1CCS(=O)(=O)O,14.1%
5,CCOC(=O)c1c(NC(=O)c2ccc(S(=O)(=O)N(C)CC3CCCO3)cc2)sc2c1CCN(C)C2 (stereo not given),-78.5%
6,Cc1ccc2oc(=O)c3cnn(CC(=O)NC4CCC(C)CC4)c3c2c1 (stereo not given),-21.7%
7,COc1ccc(NC(=O)c2cccnc2NCCc2ccccc2)cc1,13.9%
8,CCCCC[C@H](C)N1C[C@H](COCc2ccccc2)Oc2cc(N3CCC[C@H]3C(N)=O)ccc2S1(=O)=O,-38.1%
9,COc1ccc(-c2nc(CCNS(=O)(=O)c3ccc4c(c3)OCCO4)cs2)cc1,-16.5%
10,O=C(COC(=O)c1c2c(nc3ccccc13)/C(=C\c1ccco1)CC2)NC1CCCC1,3.19%
11,CCOC(=O)c1c(C)[nH]c(C(=O)C(C)OC(=O)c2ccc(NC(=O)CC#N)cc2)c1C (stereo not given),-2.59%
12,O=C(CC1C[C@H](C(=O)N2CCCCC2)[C@@]2(CCc3ccccc3)c3[nH]c4ccccc4c3CCN2C1=O)NCCCn1ccnc1 (stereo not given in full),-4.11%
13,O=S(=O)(Nc1ccccc1N1CCCC1)c1ccccc1C(F)(F)F,13.6%
14,CC1(c2ccccc2)CC(C)(C)N2C(=O)C(=O)c3cccc1c32 (stereo not given),"-2.11% [at 17.1 µM, percent relative to cAMP agonist control]"
15,CCOC(=O)c1c(CC(C)C)csc1NC(=O)COC(=O)c1ccc(O)cc1,-58%
16,CCOc1cc(C)c(-c2onc(C(F)(F)F)c2-c2csc(C)n2)c(O)c1,-12.5%
17,O=C(Nc1ccccc1C(=O)Nc1nnc(C(F)(F)F)s1)c1ccccc1Cl,-36.7%
18,CCCCn1c(=O)[nH]c(=O)c2c1nc(-c1ccccc1F)n2Cc1ccccc1OC,4.66%
19,CCCN(CCC)Cc1cc(=O)oc2cc(OC)ccc12,-17.1%
20,Cc1cc(Br)c2c(c1)[C@](O)(c1cn(C)c3ccccc13)C(=O)N2C,"1.9% [at 17.1 µM, percent relative to cAMP agonist control]"

row,Structure (SMILES),activation
1,N#Cc1c(-c2ccc(Cl)cc2)cc(-c2cccs2)nc1SCC(=O)O,-18.7%
2,Cc1ccc2nc(-c3cccc(Br)c3)c(Cc3ccccn3)n2c1,0%
3,C=C1CC2C(=O)N(Cc3cc(OC)ccc3OC)C(C(=O)OCC)(C(=O)OCC)C1N2C(=O)OC(C)(C)C (stereo not given),-25.2%
4,Cn1c2ccccc2c2cc(/C=N/NC(=O)c3cc(O)cc(O)c3)ccc21,7.43%
5,CC(C)=CCC[C@H](C)C[C@@H]1Cc2[nH][nH]c(=O)c2[C@H](c2ccc(F)cc2)O1,-56.8%
6,O=[N+]([O-])c1ccc(C=NNc2ccc(S(=O)(=O)O)cc2)cc1,"-6.29% [at 17.1 µM, percent relative to cAMP agonist control]"
7,COc1ccc(/C=C/C(=O)c2ccccc2)c(OC)c1,"0.603% [at 17.1 µM, percent relative to cAMP agonist control]"
8,Cc1ccc(Nc2c([N+](=O)[O-])c(=O)oc3ccccc23)cc1C,-21.6%
9,CCCc1[nH]c2ccc(C#N)cc2c1CCC,-1.11%
10,COc1cc(/C=C2\SC(=S)N(NC(=O)c3ccc(O)c(OC)c3)C2=O)ccc1O,4.36%
11,CCOC(=O)[C@H]1[C@H]2COc3ccc(C)cc3[C@@H]2N2C(=O)c3cc(F)c(F)cc3NC(=O)[C@@]12C,-2.24%
12,O=C(O)c1[nH]c2ccccc2c1C(c1cccc(O)c1)c1c(C(=O)O)[nH]c2ccccc12,12.6%
13,COc1cccc(/C=C2/NC(=O)N(CC(=O)Nc3ccc(C)cc3)C2=O)c1OCc1cccc(C(=O)O)c1,-2.75%
14,Cc1ccccc1-c1ccc(CN2C(C(C)C)C(=O)N(Cc3cn(CCC4OCCO4)nn3)CCS2(=O)=O)cc1 (stereo not given),-5.82%
15,O=C1[C@H](Cc2ccccc2)NCC=CC[C@@H](c2ccc(Cl)cc2)N1Cc1ccc(Cl)cc1,4.17%
16,COc1ccccc1N1C(=O)C2C(C(=O)c3ccccc3)=NN(c3ccc(Br)cc3)C2C1=O (stereo not given),-97.8%
17,CCOc1ccc(NC(=NCc2ccc3c(c2)OCO3)SC2CC(=O)N(c3ccc(C(=O)O)cc3)C2=O)cc1 (stereo not given),-22.3%
18,CCc1cc(=O)oc2cc(C)cc(OCC(=O)N[C@@H](CSCc3ccccc3)C(=O)O)c12,-4.74%
19,O=C(O)C1Nc2c(Cl)cc(Cl)c(Cl)c2C2C=CCC12 (stereo not given),0.549%
20,O=c1oc2ccccc2n1Cc1ccccc1Cl,6.68%

# Source: PubChem BioAssay (NCATS)
